# In the library only some 2.3% were active in any assay of this set; here they are far more common.
# A549 viability – Nrf2 qHTS screen for inhibitors: counterscreen for cytotoxicity | AID 504648, 2011 | Potency, µM (highest dose often 46 µM), for inactives: at the highest dose activity change, negative = cytotoxicity, actives largely listed as inhibitors | 0.16% of 390,000 active | A549 ARE-Fluc cells, CellTiter-Fluor viability, 18-24 h; also: potency is read from the fitted curve at half-maximal effect; % is scaled to controls: 0 for no effect and ±100 for the full control effect
#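 A549 ARE-Fluc cells in 5% FBS OPTI-MEM, 5000 cells/well, rested 2 h then exposed to compounds in concentration-response for 18-24 h at 37 °C. Viability by CellTiter-Fluor fluorescence (Ex 405/Em 525) after 30 min; luciferase luminescence (BugLite, 15 min, RT) read afterwards.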
# Nrf2 activator – qHTS of Nrf2 Activators | AREc32 ARE-luciferase reporter (MCF7-derived line), luminescence, 24 h | Potency, µM (series often up to 46.1 µM), for the others: top-dose activation, usual class: activators | 0.31% of 410,000 active | AID 624171, 2012; also: potency is read from the fitted curve at half-maximal effect; % of control where 0% means no effect; nearly all actives have a fitted effect of over 65% in size
#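 Reporter line AREc32 (ARE-Fluc), seeded overnight in OPTI-MEM with 5% FBS; compound pin-transferred, 24 hr at 37 deg C, 5% CO2; luminescent read-out.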
# miR-21 reporter – qHTS Assay for Modulators of miRNAs and/orActivators of miR-21. HeLa miR-21 FLuc reporter, luciferase, 48 h. Potency, µM (series often up to 38.3 µM), inactives show at the top dose activity change, positive = activation, actives largely listed as activators. 340,000 tested, under 10 active. AID 2288, 2010;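 also: % of control where 0% means no effect; miR-21 action dims this reporter so a rising signal means less miR-21 action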
#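 HeLa cells stably expressing CMV-driven firefly luciferase with a downstream miR-21 binding sequence, endogenously expressing miR-21, were treated with titrations (up to about 40uM final) for 48 hours at 37 degree Celsius. Luciferase luminescence was read after lysis.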
# Mito fusion act – qHTS Assay for Small Molecule Inhibitors of Mitochondrial Division or Activators of Mitochondrial Fusion; S. cerevisiae fusion-defective mutant growth rescue, CellTiterGlo 48 h; 0.23% of 320,000 active; Potency, µM (series often up to 46.1 µM), for inactives: top-dose growth rescue (activation), usual class: activators; also: potency is read from the fitted curve at half-maximal effect; % of control where 0% means no effect; nearly all actives have a fitted effect of over 45% in size
#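 Luminescent cell viability in 1536-well qHTS format served as the measure of rescued growth in ts fusion-mutant S. cerevisiae cultured on non-fermentable YPEG for 48 hours at 37C.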
# GRP78 ERSR act – qHTS for Inducers of the Endoplasmic Reticulum Stress Response (ERSR) in Human Glioma: qHTS | U87-MG GRP78 promoter luciferase reporter, 16 h | Potency, µM, inactives show top-dose activation, actives largely listed as activators | 0.02% of 420,000 active | AID 602332, 2012; also: potency is read from the fitted curve at half-maximal effect; series mostly up to about 76 µM; % of control where 0% means no effect; nearly all actives have a fitted effect of over 35% in size
#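 ERSR induction read as luciferase luminescence (Bright-Glo, 10 min at room temperature) in stably transfected human U87-MG glioma cells exposed to compounds for 16 h, using GRP78 as sensor.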
# Nrf2 inh – Nrf2 qHTS screen for inhibitors. A549 ARE-Fluc reporter, luciferase luminescence, 18-24 h. Potency, µM (top dose mostly 46 µM), for inactives: at the highest dose activity change, negative = inhibition, usual class: inhibitors. 2.1% of 360,000 active. AID 504444, 2011; also: potency is read from the fitted curve at half-maximal effect; % is scaled to controls: 0 for no effect and ±100 for the full control effect; nearly all actives have a fitted effect of over 60% in size
#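 Reporter: ARE-Fluc in A549. Exposure: 18-24 h, 37 °C, 5% CO2, 5% FBS OPTI-MEM. Readouts: fluorescent cytotoxicity (CellTiter-Fluor), then luminescent Nrf2 signal after BugLite.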
# * hit, by the source's call; ? = inconclusive; . = no result shown; ! = not active in a repeat; [ ] = dose if it differs, or a comment. Calls follow the shape of the dose curve; as a rule, active = well fitted curve in the direction sought with a large enough effect; inconclusive = small, poorly fitted or top-dose-only effect, or another doubt; inactive = no such curve, though single readings can be large; an effect the other way counts as inactive or inconclusive.
SMILES,A549 viability,Nrf2 activator,miR-21 reporter,Mito fusion act,GRP78 ERSR act,Nrf2 inh
COC[C@@H]1CCCN1c1ccc2c(c1)O[C@H](COCc1ccccc1)CN([C@@H](C)c1ccccc1)S2(=O)=O,.,0%,.,.,.,.
CC(=O)N(C(C)=O)c1cccc(N(Cc2ccccc2)Cc2ccccc2)c1,2%,1%,.,.,-4%,?
Cc1ccc(-c2nn3c(C)nnc3c3ccccc23)cc1S(=O)(=O)NC(C)c1ccccc1 (stereo not drawn),6%,12%,-11%,-2%,11%,?
O=C(N/N=C/C(Br)=C\c1ccccc1)c1ccc2nc[nH]c2c1,13%,22µM*,-16%,0%,1%,-11%
Cc1ccc(Cl)cc1N1CCN(C(=O)Cc2c(C(=O)O)[nH]c3ccc(Cl)cc23)CC1,-1%,-1%[9.22 µM],-3%,-1%,32µM*,4%
CC(=O)c1cc(NC(=O)c2ccccc2)c(=O)oc1C,-5%,13µM*,-1%,11%,4%,3%
O=C(Nc1ccc(S(=O)(=O)Nc2nccs2)cc1)c1ccc(F)c(S(=O)(=O)N2CCOCC2)c1,-12%,1%,-2%,-2%,-2%,-24%
O=c1c2ccccc2c(-c2n[nH]c(=S)o2)nn1Cc1ccccc1,-3%,0%,-17%,5%,3%,?
O=C(Cc1ccccc1)Nc1ncnc2c1C(c1ccccc1)c1c(ccc3ccccc13)O2 (stereo not drawn),?,5%,.,.,-4%,5.2µM*
O=C(/C=C/c1ccccc1Cl)N1CCOCC1,-4%,1%,-30%,4%,3%,6%
Cc1ccc(C(=O)N2N=C(c3cccc(NS(C)(=O)=O)c3)CC2c2cccs2)cc1 (stereo not drawn),0%,14%,3%,3%,-2%,23µM*
Cc1ccc(C(=O)n2cnnc2N)cc1,0%,-2%,-5%,1%,-4%,8.2µM*
Cc1nc(-c2ccc(C(=O)Nc3cccc(Br)c3)cc2)cs1,?,0%,9%,-5%,-7%,12µM*
CC(C)CNc1ncnc2oc(-c3ccco3)c(-c3ccco3)c12,-14%,.,.,.,-3%,16µM*
Cc1nnc2sc(-c3cccc4ccccc34)nn12,-1%,3%,-25%,-4%,2%,-5%
Cc1ccc(NC(=O)c2cc(=O)c3ccccc3o2)cc1S(=O)(=O)N1CCOCC1,5%,9%,11%,2%,-4%,?
Nc1cccc(S(=O)(=O)N2CCN(S(=O)(=O)c3ccc4c(c3)OCCO4)CC2)c1,-1%,.,.,.,.,-19%
CCN(CCCNC(=O)CCn1c(=O)[nH]c2ccccc2c1=O)c1cccc(C)c1,1%,0%,-3%,1%,0%,-12%
CCCCC(CC)C(=O)Nc1ncc([N+](=O)[O-])s1 (stereo not drawn),18µM*,11%,-2%,0%,-6%,9.2µM*
CCCCN(C(=O)C1CCC(CNS(=O)(=O)c2cccc3nsnc23)CC1)c1ccccc1 (stereo not drawn),-8%,-1%,25%,.,-4%,26µM*
O=C(Cc1c(Cl)cccc1Cl)Nc1ccncc1,10%,0%,10%,3%,-3%,-11%
O=C(c1cccs1)N1CCCC(N2CCN(c3cccc(C(F)(F)F)c3)CC2)C1 (stereo not drawn),-10%,2%,20%,1%,-4%,21µM*
N#C/C(=C\c1ccc[nH]1)C(=O)Nc1ccccc1Cl,7%,?,-42%,0%,-4%,9%
CCn1nc([N+](=O)[O-])c(C(C#N)c2nc3cc(C(F)(F)F)ccc3s2)c(Cl)c1=O (stereo not drawn),?,-3%,21%,?,?,8.2µM*
OCc1ccc(-c2nn(Cc3ccccc3)c3ccccc23)o1,-6%,7%,.,21µM*!,1%,2%
SMILES,A549 viability,Nrf2 activator,miR-21 reporter,Mito fusion act,GRP78 ERSR act,Nrf2 inh
COc1ccc2[nH]c3c(N4CCc5ccccc5C4)ncnc3c2c1,18µM*,-2%,?,1%,-12%,16µM*
O=c1[nH]c(/C(Cl)=C/c2cc(Cl)ccc2O)nc2cc(Cl)ccc12,-9%,8.9µM*,-6%,22%,-2%,-13%
Cc1cccc(N2CCN(CC(=O)Nc3ccc(S(=O)(=O)N4CCOCC4)cc3)CC2)c1C,-14%,0%,22%,1%,-4%,16µM*
CCCn1nc(C(=O)Nc2ccc3nc(N4CCOCC4)sc3c2)ccc1=O,-14%,3%,.,-2%,-7%,21µM*
O=c1c2cn[nH]c2nc(SCc2ccc3c(c2)OCCO3)n1-c1ccccc1,-16%,3%,-5%,0%,-7%,21µM*
COCCNC(=O)c1cnn2c(C(F)F)cc(-c3ccc(C)cc3)nc12,0%,0%,-6%,14%,-6%,0%
CCC(=O)Nc1ccccc1C(=O)OCc1cc(=O)n2cc(C)sc2n1,-5%,0%,-35%,.,0%,.
O=S(=O)(c1ccc(-c2csc(Nc3ccc(F)cc3)n2)cc1)N1CCCC1,-29%,2%,9%,4%,-7%,18µM*
CCC(C)Nc1nc(N)c([N+](=O)[O-])c(Nc2ccccc2OC)n1 (stereo not drawn),?,5%,-8%,?,-5%,15µM*
Cc1c(C(=O)N(Cc2cccc(F)c2)C2CCS(=O)(=O)C2)oc2cc(Br)ccc12 (stereo not drawn),-20%,1%,-2%,.,0%,13µM*
CCC(NC(=O)c1ccccc1Br)c1ccccc1 (stereo not drawn),3%,0%,-2%,2%,-4%,-8%
Cc1cc2nc(SCCOC(=O)Nc3cccc(Cl)c3)nc(C)c2cc1C,-10%,1%,-10%,27%,-6%,?
Brc1cc(Br)c2ncnc(N3CCCCC3)c2c1,?,0%,-8%,13%,0%,26µM*
Cc1cccc(NC(=O)Cn2cc(C(=O)c3ccco3)c3ccccc32)c1C,-22%,4%,26%,.,1%,21µM*
CCOC(=O)C(CCC(=O)O)(CCC(C)C)c1csc(N)n1 (stereo not drawn),-3%,0%,-3%,3%,-7%,2%
CCN(CC)c1ccc(NC(=O)CN2C(=O)CSc3ncccc32)c(C)c1,-4%,0%,0%,1%,-6%,10µM*
COc1ccccc1Oc1ccc2c(c1)C(=O)N(c1cccc3ncccc13)C2=O,-8%,2%,1%,1%,-10%,16µM*
